# Source: PubChem
# Compounds with a hit are over-represented: about 3.9% of the library has one in this group of screens.
# BoNT-A LC inh2: blocks Botulinum neurotoxin A light chain protease | multiplex microsphere protease substrate cleavage, flow cytometry | 360,000 compounds, 0.17% hits | inhibition, % at 10 µM; also: plate controls were buffer without enzyme for full effect and enzyme alone for no effect
# BoNT-F LC inh: inhibitors of Botulinum neurotoxin F light chain protease; Multiplex microsphere protease cleavage assay, flow cytometry; inhibition, % at 10 µM; 360,000 compounds, 0.22% hits; in the data active = inhibition above about 35%, passing the limit was not always enough; inconclusive = no clear call, values can overlap the other calls; also: plate controls were buffer without enzyme for full effect and enzyme alone for no effect
# Autofluor counter: flagged as autofluorescent in microsphere protease counterscreen; fluorescence intensity (concentration not given with the values); compound autofluorescence counterscreen, microsphere flow cytometry; stronger effect = higher value; 360,000 compounds, 3.1% hits; in the data active = fluorescence intensity above about 16000; inconclusive = no clear call, values can overlap the other calls
# Anthrax LF prot: blocks Bacillus anthracis lethal factor protease | P15917 | multiplex microsphere protease cleavage assay, LF | inhibition, % at 10 µM | 360,000 compounds, 0.12% hits | AID 588501; also: plate controls were buffer without enzyme for full effect and enzyme alone for no effect
# 3CLpro inhibitor: SARS-CoV 3CLpro protease inhibition; P0C6X7; recombinant SARS-CoV 3CLpro, quenched FRET peptide cleavage; inhibition, % at 6 µM; 290,000 compounds, 0.14% hits; in the data active = inhibition above about 12%
# VHR inh abs: inhibitors of human VHR1 phosphatase (DUSP3); 290,000 compounds, 0.52% hits; P51452; inhibition, % at 13.3 µM; recombinant VHR phosphatase, pNPP absorbance; in the data active = inhibition above about 50%
# Starred values were filed as active, the others as inactive; ? = inconclusive; . = not tested or not shown. Rule as the data show it, unless noted: active = inhibition above about 30%; inconclusive = no clear call, values can overlap the other calls; inactive = below that.
SMILES,BoNT-A LC inh2,BoNT-F LC inh,Autofluor counter,Anthrax LF prot,3CLpro inhibitor,VHR inh abs
O=c1[nH]c2cc3c(cc2cc1C(c1nnnn1C1CCCC1)N1CCSCC1)OCCO3 (stereo not given),0,0,8220,-4,-2,2
O=C(C1CCCN(S(=O)(=O)c2ccc(Br)cc2)C1)N1CCN(Cc2ccccc2)CC1 (stereo not given),-234,-391,55843*,-60,9,19
O=C(CN1C(=O)COc2ccccc2C1=O)c1ccc2c(c1)OCCO2,-3,-4,5933,2,1,-37
COc1ccccc1NC(=O)NC(N)=O,0,-3,21653*,0,-10,5
COc1ccc(C(=O)NCc2c(C)oc(C)c2C(=O)O)cc1,1,36*,3063,-4,-2,2
CCn1c(SCc2nc3ccccc3[nH]2)nnc1-c1ccccc1OC,0,4,2344,2,-4,0
OCCN(Cc1ccccc1)Cc1cccc(F)c1,-1,0,20011*,1,-1,11
O=C(COc1ccc(Br)cc1)Nc1ccc(Cc2ccncc2)cc1,0,2,4153,-4,3,21
COc1ccc(-c2ccc(-c3nnc(Cc4ccc(OC)c(OC)c4)o3)cc2)cc1,1,4,22185*,-5,-2,10
O=C(Cc1cccc(C(F)(F)F)c1)Nc1ccc(S(=O)(=O)N2CCCC2)cc1,-3,-8,5746,1,.,.
Cc1ccc(-c2csc3ncnc(Sc4nnc(CN5CCCCCC5=O)o4)c23)cc1,0,-1,16668*,-4,1,15
O=C(/C=C/c1ccccc1)N1CCC(N2CCC(C(=O)N3CCOCC3)CC2)CC1,-1,0,4717,2,-2,26
O=C(CNS(=O)(=O)c1ccc2ccccc2c1)OCC(=O)c1ccc(Br)s1,5,7,18275*,-2,-3,-6
O=C(NCCN1CCCCC1)Nc1ccccc1,-3,-9,24890*,1,-2,-11
Cc1ccc(/C=C2\SC(=S)N(Cc3ccccc3)C2=O)o1,48*,11,4741,36*,4,14
O=S(=O)(c1ccccc1)n1c(C(O)c2ccccn2)cc2ccccc21 (stereo not given),-1,-2,2324,2,2,-4
COc1ccc(NS(=O)(=O)c2ccc(-n3nnc4ccccc43)c([N+](=O)[O-])c2)cc1,3,0,21241*,-11,1,12
O=C(c1ccccc1)c1c2c(cc3sc4ccccc4[n+]13)-c1cccc3cccc-2c13,73*,-16,6966,2,-124,12
COCc1cc(C)n(CC(=O)Nc2ccc3c(c2)OCO3)c(=O)c1C#N,0,-2,5542,0,-5,40
CCOc1ccc(Nc2nc(N(C)c3ccccc3)nc(N)c2[N+](=O)[O-])cc1,-1,-11,4177,1,-3,16
CCOc1ccc(NC(=O)NC2(C(=O)NCc3ccco3)CCCCC2)cc1,0,7,3781,-3,-3,33
COc1ccc(C(=O)C2CCCN(C(=O)C3=CCCC3)C2)c(C)c1 (stereo not given),1,2,4564,1,2,14
Cc1ccc2nc3c(c(N)c2c1)CCN3c1ccccc1,3,2,3782,0,6,11
CN(C)S(=O)(=O)c1ccc(Cl)c(C(=O)NC2CCCCCCC2)c1,0,4,6151,-3,-1,7
CN(C)c1ccc(/C=N/NC(=O)C(O)(c2ccccc2)c2ccccc2)o1,?,-1,16827*,-2,-8,3
SMILES,BoNT-A LC inh2,BoNT-F LC inh,Autofluor counter,Anthrax LF prot,3CLpro inhibitor,VHR inh abs
Cc1nnc(NC(=O)C(C)Sc2nnc(CNC(=O)c3ccccc3F)n2C)s1 (stereo not given),4,1,4469,?,.,.
O=C(OCc1c(Cl)cccc1Cl)c1cccnc1Cl,?,-5,24071*,-1,6,30
C[C@@H]1CN([C@@H](C)CO)C(=O)CCCn2nncc2CO[C@H]1CN(C)S(C)(=O)=O,0,-3,3765,8,.,.
Cc1cc(OC(C)C(=O)NCCCN2CCOCC2)ccc1Cl (stereo not given),6,11,5904,1,5,50*
CC(=O)Nn1cc2c(c1-c1ccccc1)c(=O)n(C)c(=O)n2C,-2,-7,24616*,2,0,-21
CN(C(=O)COC(=O)c1cc(=O)[nH]c2ccccc12)c1ccccc1,0,-3,2840,-3,.,.
Cc1ccc2c(c1)CCCN2C(=O)c1cc2ccccc2oc1=O,?,0,16268*,-3,8,6
CSc1nncn1/N=C/c1ccc([N+](=O)[O-])cc1,1,0,4694,-2,4,5
O=C(CN1CCN(c2ccccc2F)CC1)NCc1ccccc1,1,14,3812,-11,2,16
Cc1cc(C(=O)NCC(c2ccco2)N(C)C)no1 (stereo not given),2,1,19860*,-4,-2,-4
CCOc1cc(S(=O)(=O)n2cc(-c3ccc(F)cc3)c(N)n2)cc(OCC)c1OCC,1,-9,2809,-2,3,-4
N=C1N(/N=C/c2ccccc2)C(=Nc2ccccc2)C(=S)N1c1ccccc1,13,-2,18941*,14,3,40
COc1ccc(CN2CCOCCOCCOCC2)cc1,0,?,4114,-2,-4,-3
CC1(C)C(=O)C=CC(=O)C(C)(C)C(=O)C=CC(=O)C(C)(C)C2=CC=C(O2)C(C)(C)C(=O)C=CC1=O,1,-6,3779,-9,.,.
CC1(C(=O)NS(=O)(=O)c2ccc3ccccc3c2)CCN1C(=O)CC1CCCCC1 (stereo not given),0,0,3582,-3,.,.
CCCn1c(COc2ccccc2)nc2ccccc21,6,42*,3009,-2,-3,9
CC(=O)N/C(=N\c1nc(C)cc(C)n1)Nc1ccc(Cl)cc1Cl,-1,28,3672,1,-2,74
O=C(/C=C/c1cnc2ccccc2n1)NC12CC3CC(CC(C3)C1)C2,1,-7,7747,3,3,13
CC(=O)N1c2ccc(S(=O)(=O)N3CCCC3)cc2CC1C(=O)NCc1ccccc1F (stereo not given),-1,-2,6207,-1,-5,56*
CC(C)C(C(=O)NCC1CCCO1)N(C(=O)CNS(=O)(=O)c1ccc(F)cc1)C1CCCCC1 (stereo not given),0,-4,5761,-1,1,-20
CCC(NC(=O)NCc1ccc2c(c1)OCO2)(C(F)(F)F)C(F)(F)F,?,18,16887*,1,2,7
O=c1c2ccccc2nc(-c2ccccc2)n1-c1cccnc1,?,1,22832*,-3,5,3
CCOC(=O)CNC(=O)COc1ccc(Cl)cc1Br,0,-4,23269*,-2,-3,-8
CCN(CC)S(=O)(=O)c1cc(C(=O)OC)ccc1Cl,-1,-4,20925*,-4,1,30
